In PMC4336329 (PLoS ONE, 2015):
About 14,000 (4.5%) of roughly 310,000 compounds showed an effect of 50% or more. The effect is printed as a negative number. The full list was thinned out, with strong results kept by preference.

biological target: human ether-à-go-go-related gene (hERG) potassium channel (human, UniProt Q12809); assay: primary screen, population patch clamp on CHO cells stably expressing hERG; higher = less effect of the substance
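Note: peak tail current of the secondary pulse compared with the same well before compound.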

Chain of human ether-à-go-go-related gene (hERG) potassium channel (Q12809 whole entry, looked up): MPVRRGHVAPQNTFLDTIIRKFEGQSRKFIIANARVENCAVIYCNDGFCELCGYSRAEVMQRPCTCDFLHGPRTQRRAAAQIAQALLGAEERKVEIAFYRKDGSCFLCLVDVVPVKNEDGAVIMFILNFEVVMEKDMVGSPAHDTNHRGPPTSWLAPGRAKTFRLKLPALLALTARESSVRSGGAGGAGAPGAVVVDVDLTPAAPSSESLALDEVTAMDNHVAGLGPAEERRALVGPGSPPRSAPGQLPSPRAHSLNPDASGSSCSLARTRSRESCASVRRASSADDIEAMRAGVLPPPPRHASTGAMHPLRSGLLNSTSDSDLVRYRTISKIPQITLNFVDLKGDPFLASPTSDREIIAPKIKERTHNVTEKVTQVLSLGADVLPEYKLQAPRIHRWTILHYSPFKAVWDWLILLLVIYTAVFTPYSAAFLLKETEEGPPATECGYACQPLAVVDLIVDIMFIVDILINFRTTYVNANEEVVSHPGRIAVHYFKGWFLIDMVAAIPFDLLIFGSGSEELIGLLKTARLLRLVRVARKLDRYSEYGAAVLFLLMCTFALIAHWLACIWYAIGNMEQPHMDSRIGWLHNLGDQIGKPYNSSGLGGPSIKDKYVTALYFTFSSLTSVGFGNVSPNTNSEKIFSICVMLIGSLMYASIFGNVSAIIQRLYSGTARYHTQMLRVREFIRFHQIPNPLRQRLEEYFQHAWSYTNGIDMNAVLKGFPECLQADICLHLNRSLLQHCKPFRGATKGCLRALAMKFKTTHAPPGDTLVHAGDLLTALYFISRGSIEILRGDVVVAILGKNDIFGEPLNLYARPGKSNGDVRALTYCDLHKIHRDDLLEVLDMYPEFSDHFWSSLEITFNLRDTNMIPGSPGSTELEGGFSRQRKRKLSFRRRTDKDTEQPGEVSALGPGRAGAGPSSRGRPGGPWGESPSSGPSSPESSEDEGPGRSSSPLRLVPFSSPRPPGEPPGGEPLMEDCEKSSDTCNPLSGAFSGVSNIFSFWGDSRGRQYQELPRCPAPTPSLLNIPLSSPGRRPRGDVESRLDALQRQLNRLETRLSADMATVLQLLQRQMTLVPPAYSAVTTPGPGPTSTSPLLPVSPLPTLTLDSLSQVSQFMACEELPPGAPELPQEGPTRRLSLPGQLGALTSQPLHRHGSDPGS

| SMILES | hERG current change (%, negative = inhibition) at 10uM [%] |
| --- | --- |
| O=C(CN1C(=O)c2ccccc2C1=O)Nc1ccccc1 | -0.118 |
| O=C1CCCS(=O)(=O)c2ccccc21 | 23.8 |
| O=C(COC(=O)C1(c2ccc(F)cc2)CCCC1)NC1CC1 | 0.676 |
| COc1ccc(NC(=O)C2CCN(C(=O)Nc3ccccc3)CC2)cc1S(=O)(=O)N(C)C | 12.5 |
| Nc1nc(COC(=O)C2CC(=O)N(CCc3ccccc3)C2)nc(Nc2ccccc2)n1 (stereo not drawn) | -52.2 |
| CC(C)n1c(SCC(=O)N2CCN(C(=O)c3ccco3)CC2)nc2c1c(=O)n(C)c(=O)n2C | -50.9 |
| N#Cc1c(SCC(N)=O)nsc1SCc1ccc(Cl)cc1 | -0.34 |
| COc1cccc(-c2cccc(NC(=O)C3CCN(Cc4ccon4)CC3)c2)c1 | -27.8 |
| Cc1ccc2cc(CN(CCN3CCCC3)C(=O)Nc3ccccc3)c(=O)[nH]c2c1C | -57.8 |
| CCCC(CCC(=O)Nc1cccc([N+](=O)[O-])c1)C(=O)O (stereo not drawn) | -0.0899 |
| COc1ccc2oc(C(=O)OCC(=O)N3C(C)CCCC3C)c(C)c2c1 (stereo not drawn) | -14.8 |
| CCOC(=O)C1(Cc2cccc(OC)c2)CCN(C(C)COC)CC1 (stereo not drawn) | 5.9 |
| CCc1ccccc1NC(=O)C(Cc1cccc(OC)c1OC)c1nn[nH]n1 (stereo not drawn) | 7.41 |
| CCCCNC(=O)C1CCN(Cc2ccc(OCc3ccccc3)cc2)CC1.O=C(O)C(=O)O | -71.7 |
| O=C(NCCOc1ccccc1)c1cc2ccccc2o1 | -2.6 |
| Cc1ccc(NC(=O)COC(=O)C2CCN(c3ccc(C(F)(F)F)cn3)CC2)cc1 | -1.26 |
| CC1CCN(CCC(=O)Nc2ccc(Cl)cc2)CC1.Cl | -56.9 |
| COc1cccc(C(=O)NCCNC(=O)c2cnccn2)c1 | 19.5 |
| COc1ccc2nc(NS(=O)(=O)c3ccc(NC(C)=O)cc3)sc2c1 | 14 |
| CCCCn1c(N)c(Sc2ccc(C)cc2)c(=O)[nH]c1=O | 2 |
| COc1ccc(C(C(=O)NC2CCCC2)N(C(=O)CNC(=O)c2ccco2)c2cccnc2)cc1 (stereo not drawn) | 14.7 |

| SMILES | hERG current change (%, negative = inhibition) at 10uM [%] |
| --- | --- |
| COc1ccc(CNC(=O)Cn2nc([N+](=O)[O-])c(Br)c2C)cc1OC | -10.2 |
| O=C1CCCC2=C1C(c1ccncc1)Nc1ccccc1N2 (stereo not drawn) | 10.2 |
| COc1ccc(S(=O)(=O)N(CC(=O)NCCCN(C)C)c2ccc(C)cc2)cc1OC | -56.6 |
| COCCCNC(=S)Nc1ccc2nc3n(c(=O)c2c1)CCCCC3 | 7.89 |
| COC(=O)C1C(=O)C=C(Nc2ccc(F)cc2F)CC1c1ccccc1 (stereo not drawn) | -16.9 |
| CCN(CC)S(=O)(=O)c1cccc(-c2n[nH]c(=S)n2/N=C/c2ccc(C(=O)OC)cc2)c1 | -34 |
| COc1cc2c(c(OC)c1OC)-c1c(cc(OC)c(OC)c1OC)C[C@H](C)[C@H](C)C2 | -71.9 |
| Cc1ccc(CS(=O)(=O)Cc2ccc(C(=O)NCCCN3CC(C)CC(C)C3)o2)cc1 (stereo not drawn) | -60.2 |
| CC(C)CCn1c(=O)c2ccccc2n2c(=S)[nH]nc12 | 18.2 |
| Cc1c(Cl)ccc(S(=O)(=O)Nc2cccnc2)c1Cl | 13.6 |
| CC(=O)c1ccc(OCC(=O)Nc2ccccc2N2CCCC2)cc1 | -2.74 |
| Cc1nn(C)cc1CN(C)C(=O)c1ccc(OC2CCN(Cc3ccccn3)CC2)cc1 | 8.65 |
| COCCn1c(SCC(=O)N2CCOCC2)nc2ccccc2c1=O | -22.3 |
| COCCNC(=O)c1cc2c(=O)n3cccc(C)c3nc2n(Cc2ccncc2)c1=N | -70 |
| O=C(CNc1n[nH]c(=O)[nH]c1=O)N/N=C/c1ccccc1 | 2.89 |
| COc1ccc(OC)c(NS(=O)(=O)c2ccc(-c3coc(C)n3)cc2)c1 | 0.503 |
| O=C(Nc1ccccc1)N(CCCN1CCOCC1)Cc1cccs1 | -40.1 |
| O=C(CN1CCN(S(=O)(=O)N2CCCCC2)CC1)Nc1cc(Cl)cc(Cl)c1 | -32.5 |
| COc1ccc(CC(=O)NNC(=O)COc2ccc(Cl)cc2C)cc1S(=O)(=O)N1CCOCC1 | -36.1 |
| CCN1CCN(CCOc2ccc(Br)cc2C)CC1.O=C(O)C(=O)O | -46.6 |
| O=C(CSc1nnc(-c2ccncc2)n1Cc1ccco1)Nc1ccccc1Cl | -36.3 |

| SMILES | hERG current change (%, negative = inhibition) at 10uM [%] |
| --- | --- |
| Cc1onc(-c2c(F)cccc2Cl)c1C(=O)N(C)C1CCCCC1 | 2.65 |
| Cc1ccc(N2CC(C(=O)NCc3nnnn3-c3ccc(C)c(C)c3)CC2=O)cc1 (stereo not drawn) | -19.8 |
| C=C(C)Cn1c(SCCN2CCOCC2)nc2c1c(=O)[nH]c(=O)n2C | -4.61 |
| COc1ccc(CNCc2ccc3ccccc3c2)c(OC)c1.O=C(O)C(=O)O | -68.3 |
| COc1cc(C(C)=O)ccc1OCC(O)CN1CCN(c2c(C)cccc2C)CC1 (stereo not drawn) | -60.3 |
| C/C(=N\NC(=O)CCCOc1ccc(Cl)cc1C)c1ccc(C)o1 | 3.58 |
| O=C(CSc1nc(O)cc(=O)[nH]1)C1CC1 | 7.82 |
| COCCn1c(=N)c(C(=O)NCCc2ccccc2)cc2c(=O)n3cccc(C)c3nc21 | -82.9 |
| CCCn1c(NC(=O)c2ccc(C)cc2)nc2ccccc21 | -22.8 |
| CC(CCc1ccc(O)cc1)NCc1ccc(Br)cc1 (stereo not drawn) | -76.2 |
| CCOc1ccc(Br)cc1CNCc1cccnc1 | -10.2 |
| O=C(NC1CCN(Cc2ccccc2)CC1)c1cccc(S(=O)(=O)Nc2ccc(Br)cc2)c1 | -59.7 |
| COc1ccc(CNS(=O)(=O)c2c(C)[nH]c(C)c2C(=O)N2CCCC2)cc1 | 17.6 |
| Cn1c(C(=O)NC2CCCCC2)cc2c(=O)n3ccccc3nc21 | 4.32 |
| CC(=O)c1ccc(C(=O)N2CCC(CO)(Cc3cccc(C(F)(F)F)c3)CC2)cc1 | -74.6 |
| CCCn1c(=S)[nH]c2cc(C(=O)NCC3CCCO3)ccc2c1=O (stereo not drawn) | 3.73 |
| Cc1ccc(OC(=O)c2cncc(Br)c2)c(C)c1 | 16 |
| Cc1cc(C(=O)NC(C)CCc2ccccc2)ccc1[N+](=O)[O-] (stereo not drawn) | -29.5 |
| O=C(COc1ccc2ccccc2c1)NCCNC(=O)COc1ccc2ccccc2c1 | 17.2 |
| COc1ccc(CNC2CCCCC2C)c(OC)c1 (stereo not drawn) | -56.9 |
| O=C(C1=C[C@H](c2ccccc2)C[C@H](OCc2ccc(CO)cc2)O1)N1CCN(Cc2ccccc2)CC1 | -41.2 |

| SMILES | hERG current change (%, negative = inhibition) at 10uM [%] |
| --- | --- |
| O=C(CN1CCCC1)Nc1ccc(Cl)cc1C(=O)c1ccccc1.O=C(O)C(=O)O | -46.8 |
| CC(C)c1ccc(NC(=O)C(c2ccc3c(c2)OCO3)N2CCN(C(=O)c3ccco3)CC2)cc1 (stereo not drawn) | -25 |
| CC(C(=O)Nc1ccccc1)N(C)Cc1cccs1 (stereo not drawn) | 8.67 |
| CCOC(=O)c1c(C)[nH]c(C(=O)COC(=O)C23CC4CC(CC(Cl)(C4)C2)C3)c1C | 11.6 |
| O=[N+]([O-])c1ccc(N2CCN(c3ccc(Cl)nn3)CC2)c(Cl)c1 | -23.7 |
| Cc1ccc(NC(=O)CSC(N)=O)cc1Cl | 7.5 |
| CC(C)(O)CCc1c(-c2ccc(O)cc2O)oc2c3c(cc(O)c2c1=O)OC(C)(C)C=C3 | 13.7 |
| N#C/C(=C\c1ccc(N2CCCCC2)o1)C(N)=O | 7.71 |
| COc1ccc(CC2(CO)CCN(Cc3cnn(C)c3C)CC2)cc1 | -21.6 |
| Cc1ccc(Cn2nc(C)c(NC(=O)CSc3nc4c(c(C(F)(F)F)n3)CCc3ccccc3-4)c2C)cc1 | 13.1 |
| COc1ccccc1NS(=O)(=O)c1ccc(Cl)c(NC(=O)c2sc3cc(Cl)ccc3c2Cl)c1 | 22.1 |
| COc1ccc(CNC(=O)COC(=O)c2cc(-c3ccc(Cl)s3)nc3ccccc23)cc1 | 1.05 |
| CC(C)(C)NCc1cccn1-c1sc2c(c1C#N)CCCC2 | -13.4 |
| CC1(C)CC(O)CC(C)(C)N1CC(O)COCc1ccccc1 (stereo not drawn) | 11.7 |
| COc1cc(OC)cc(C(=O)N(Cc2cc3cc(C)ccc3[nH]c2=O)C(C)C)c1 | -7.49 |
| O=C(c1ccc(Cl)cc1Cl)c1ncc(C(F)(F)F)cc1Cl | -10.1 |
| CCOC(=O)c1c(CN(CC)CC)oc2ccc(OC)cc12 | -61.9 |
| COc1ccc(C2Nc3ccccc3C(=O)N2Cc2ccccc2)cc1 (stereo not drawn) | 3.75 |
| O=c1cc(-c2ccc(O)c(O)c2)oc2cc(O)c(C3OC(CO)C(O)C(O)C3O)c(O)c12 (stereo not drawn) | 3.72 |
| CCN(CC)S(=O)(=O)c1ccc2c(c1)nc(CCC(=O)OCC(=O)Nc1c(F)cccc1F)n2C | -34.6 |
| O=C1CC(N2CCN(c3ccc(F)cc3)CC2)C(=O)N1Cc1cccs1 (stereo not drawn) | -42.5 |
